Laboratory results from the OligoGym collection.

These sequences were tested against SSX3 (assay: pooled miR-30 sensor sort-seq; sequence = guide strand). Settings: shRNA.
Further: reference of the scale not given here.

Row | Sequence | sensor-assay potency score (higher = more potent)
1 | TTTGGGTCCAGATATCATGTTA | -0.75
2 | TTTCTCCGAGACTTTCATCTTT | -0.136
3 | CATCTGAGGACGTTGAACCTGA | -0.724
4 | TTCTCCGAGACTTTCATCTTTT | -0.696
5 | TAACAGAATGACACACTTCAAG | -1.11
6 | TTTTGTATCTTCTCTGGTATTT | -0.981

These sequences were tested against SSX4B in the same assay as above. Settings: shRNA.

Row | Sequence | sensor-assay potency score (higher = more potent)
7 | ATTCCTGTGGTTTCGATCGTTA | -0.284
8 | TTCATAAACCACCAGCTGCTTT | -1.07
9 | TTAATCTTCTCCAAGGTACTTG | 0.0289
10 | TTTAGTCATGACCTCATAGTTT | -0.792
11 | TTGTTAATCTTCTCCAAGGTAC | -0.679
12 | TTTAGCTTCATATACACATAGA | -0.61
13 | TCTCTGATATTTGAGCATCATC | -2.01
14 | TAATCTTCTCCAAGGTACTTGG | -0.322
15 | TGATATTTGAGCATCATCCCTG | 0.125
16 | TTAGTCATGACCTCATAGTTTA | -0.622
17 | AACCATTTTCTTCCTCTGCTGG | -0.606
18 | TGTCTTGTTAATCTTCTCCAAG | -1.4

Each sequence was assayed against SSX5 in the same assay as above. Settings: shRNA.

Row | Sequence | sensor-assay potency score (higher = more potent)
19 | TTTGAGAACCAACCCTAGGTCT | -0.607
20 | TTTCTCTCACGCACTCTGTGGG | -0.559
21 | TTGCTTTCTCTCACGCACTCTG | 0.108
22 | TTCATAAATCACCAGTTGCTTT | -1.18
23 | TACACAAACTGAAATATGCATT | -0.947
24 | AACAGAAACACTAACATCGAAC | -0.742
25 | TTGTTAACCTTCTCAGAGGTAT | -0.473
26 | TTCTCGGGCGTGATCTTCGGGA | -0.793
27 | TGGTATTTGAGAACCAACCCTA | -0.335
28 | TGCTTTTGCATCTTCTCTGGTA | -0.325
29 | TTGCTCATCAGTGAAAACGCTA | -0.328
30 | TTCTCTCACGCACTCTGTGGGT | -1.32

The sequences below were run against ST6GAL2 in the same assay as above. Settings: shRNA.

Row | Sequence | sensor-assay potency score (higher = more potent)
31 | TTGAATCTTCTCTTTAGTGTTC | 0.135
32 | TTGGTTGAATCTTCTCTTTAGT | -0.57
33 | TAAGATTTGCGGAATATGGGGC | 0.141
34 | AAGTAGTCGTCATCCTCCGGGT | -0.429
35 | TTTGGTTGAATCTTCTCTTTAG | -0.877
36 | TTTATTCCCAACATCTTTCTCA | 0.384
37 | TTTATGTTCAAACCCATCTTGG | -0.693
38 | TACACGTGCACCTCTCTGCACA | -0.913
39 | TTAATGATGCGTATGGTGGTTT | -0.296
40 | TTCTCTTTAGTGTTCTCCTGGA | 0.105
